Assay outcomes: PubChem, several laboratories
A selection: hits, their analogues and other compounds. The true share with any hit is near 4.8%.
DAX1 inh-1 – NR0B1 (DAX1) inhibition | P51843 | HEK293 Gal4-DAX1 luciferase reporter, luminescence | inhibition, % at 6.75 µM | 0.99% of 340,000 active | AID 504766;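 active = inhibition above the mean over all tested compounds plus 3 SD, cut at about 4.2% in these data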;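 also: inhibition shows as a rise in luminescence from relieved DAX1 repression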
Target sequence (P51843 207-470 limits assumed): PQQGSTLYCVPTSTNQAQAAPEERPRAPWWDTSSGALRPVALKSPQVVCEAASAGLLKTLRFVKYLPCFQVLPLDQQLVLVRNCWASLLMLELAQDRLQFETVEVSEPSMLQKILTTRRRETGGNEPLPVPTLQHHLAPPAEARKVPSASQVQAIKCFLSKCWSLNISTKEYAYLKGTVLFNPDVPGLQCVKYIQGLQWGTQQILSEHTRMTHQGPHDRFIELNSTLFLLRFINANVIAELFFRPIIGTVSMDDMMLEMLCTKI
Rev-erbA mod – modulators of human Rev-erb alpha DNA binding | P20393 | Rev-erbα–FITC-DNA binding, fluorescence polarization, 90 min | activity, % at 10 µM | 0.79% of 370,000 active | AID 1259318;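 active = activity above about 14%, limit read from the data; passing the limit was not always enough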
hcDAF-12 act – activators of H. contortus DAF-12 nuclear receptor | HEK293 hcDAF-12 lit1-tk-luc reporter, luminescence; 0% DMSO, 100% Δ7-dafachronic acid | activation, % at 6.8 µM | 1.4% of 370,000 active | AID 652067;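 active = activation above the mean of all tested compounds plus 3 SD, cut at about 5.5% in these data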
hgDAF-12 ag – agonists of H. glycines DAF-12 nuclear receptor; HEK293 GAL4-hgDAF12 UAS-luciferase reporter, agonist luminescence; normalized to butyrate control; 1.8% of 370,000 active; activation, % at 6.8 µM;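 active = activation above a cutoff set at the mean of all screened compounds plus 3 SD, cut at about 10% in these data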
ssDAF-12 act – activates DAF-12 receptor from parasite S. stercoralis; activation, % at 6.8 µM; HEK293 ssDAF-12/GRIP1 lit1-tk-luc reporter, luminescence; % of 3 µM dafachronic acid response; 1% of 370,000 active; AID 652126;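 active = activation above the mean over all tested compounds plus 3 SD, cut at about 0.9% in these data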
DAX1 inh-2 – inhibitors of DAX1 repression of SF-1 activated StAR promoter; HEK293T StAR-luciferase reporter, SF-1/DAX-1 repression relief; inhibition, % at 6.8 µM; 1.1% of 370,000 active;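 active = inhibition above the mean over all tested compounds plus 3 SD, cut at about 3.6% in these data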;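 also: higher inhibition means more luminescence from relief of DAX-1 repression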
Of the large screens only hits and unclear results are named; the others gave an inactive call.

Cc1ncsc1C(=O)Nc1nc2c(s1)CCCC2	hgDAF-12 ag 12.9
COCCNc1nc(Oc2ccc(CC(=O)OC)cc2)c2sc(-c3ccccc3)cc2n1	DAX1 inh-2 3.8 (no result: DAX1 inh-1)
CCCOc1ccccc1/C=C(\C#N)C(=O)Nc1cccnc1	DAX1 inh-1 5.0
Cc1cccc(CCNc2nc3ccc(C)cc3n3cnnc23)c1	DAX1 inh-1 5.0
OCCCNCc1ccc(N(c2ccccc2)c2ccccc2)cc1	DAX1 inh-1 5.9
CC(=O)CSc1nnc(-c2ccc(S(=O)(=O)N3CCCC3)cc2)n1C	none
Clc1cccc(/C=N\Nc2nccs2)c1	hgDAF-12 ag 11, ssDAF-12 act 0.9
Cc1cc2c(c(=O)o1)[C@@]1(C(=O)N(C)c3c(Br)cccc31)C1=C(CCCC1=O)O2	none (no result: DAX1 inh-1)
COc1ccccc1CNC(=O)CN1C(=O)c2ccccc2S1(=O)=O	DAX1 inh-1 4.5
COc1cc(/C=C2\SC(=S)N(CC(=O)O)C2=O)ccc1OC(=O)c1ccco1	none
N#C/C(=C\c1ccc2c(c1)OCO2)C(N)=S	none (no result: DAX1 inh-1)
O=C(Nc1cc(Br)ccc1O)c1cc(-c2ccc3c(c2)OCO3)on1	DAX1 inh-1 5.7
CCN(CC)C(=O)[C@H]1C[C@@H]2[C@H](C[C@@H](c3ccccc3)[C@H]1C)N(c1ccc(F)cc1)C(=O)N2CCCOc1ccccc1	none (no result: DAX1 inh-1)
CSc1cccc(NC(=O)/C=C/c2ccccc2)c1	none
O=C(Nc1ccccc1N1CCOCC1)c1cc2ccccc2o1	ssDAF-12 act 1.3
CCCCCCCCN1C(=O)[C@H](CC(=O)NCCc2ccccc2OC)C[C@@]2(C(=O)OC)CC(C)(C)CC=C12	none (no result: DAX1 inh-1)
Cc1ccc(NC(=O)Nc2ccccc2CC[N+](=O)[O-])cc1	hcDAF-12 act 5.8 (no result: DAX1 inh-1)
O=C(NCCc1c[nH]c2ccccc12)c1cccnc1	ssDAF-12 act 1.9
COCCCNC(=O)C[C@@H]1C(=O)N(CCc2ccc(Cl)cc2)C2=CCCCC[C@]21C(=O)OC	none (no result: DAX1 inh-1)
Cc1noc(C)c1-c1nc(CS(=O)(=O)c2ccc(Cl)cc2)no1	none
COC(=O)c1ccc(C(=O)NC(=S)Nc2nc3c(s2)CCCC3)cc1	hcDAF-12 act 6.2
CCc1ccc2[nH]cc(S(=O)(=O)c3ccc(C)c(C)c3)c(=O)c2c1	none
CC(=O)Nc1cccc(-c2cc(C(C)=O)c3n(c2=O)CCC3)c1	none (no result: DAX1 inh-1)
COC(=O)c1sc(N2C(=O)c3oc4ccccc4c(=O)c3C2c2cccc(O)c2)nc1C (stereo unspecified)	none
Cc1ccc(N2C(=O)c3ccccc3C2Nc2ccccc2F)nc1 (stereo unspecified)	hgDAF-12 ag 12.6
CCOC(CNC(=O)c1cc2c(=O)n(CC)c3ccccc3c2s1)OCC	none
COc1ccccc1NC(=S)N1CCC(C(=O)c2ccc(F)cc2)CC1	DAX1 inh-1 5.6
CN(C)S(=O)(=O)N1CCCC(C(=O)c2ccc(-c3ccccc3)cc2)C1 (stereo unspecified)	DAX1 inh-1 4.3
NC(=O)c1ncn([C@@H]2O[C@H](C(=O)N[C@H](Cc3c[nH]c4ccccc34)C(=O)N3CCN(CC(=O)N4CCCC4)CC3)[C@@H](O)[C@H]2O)n1	none (no result: DAX1 inh-1)
CCOc1ccc(CCNC(=O)c2cc3ccsc3n2C)cc1OCC	none (no result: DAX1 inh-1)
Oc1ccccc1C=NN=C1c2ccccc2-c2ccccc21	ssDAF-12 act 2.1
CCOC(=O)c1oc2ccc(CNCCO)c(Cl)c2c1C	hcDAF-12 act 6.1
COC(=O)[C@@H](Cc1c[nH]c2ccccc12)NC(=O)CCC(=O)c1ccc(F)cc1	hcDAF-12 act 5.6
O=C(NC1CCN(Cc2ccccc2)CC1)c1ccccc1Cl	none
C[C@@H]1CCCCO[C@H](CN(C)Cc2ccncc2)[C@@H](C)CN([C@H](C)CO)C(=O)c2cc(N(C)C)ccc2O1	none (no result: DAX1 inh-1)
Cn1c(-c2ccc(Br)o2)nc2cc(Br)ccc21	DAX1 inh-1 4.5
O=C(N/N=C\c1ccc2c(c1)OCO2)c1cncc(Br)c1	none
CC1CCN(c2ccccc2NC(=O)c2ccc(Br)o2)CC1	ssDAF-12 act 1.0
CCCCCCCCN1C(=O)N2Cc3ccccc3C2CS1(=O)=O (stereo unspecified)	none (no result: DAX1 inh-1)
O=C(N/N=C1\CCc2ccccc21)c1ccc(O)cc1	none
CCCCCCCCCCCCCCCCC(C(=O)O)C(O)(CC(=O)O)C(=O)O (stereo unspecified)	none (no result: DAX1 inh-1, hcDAF-12 act, hgDAF-12 ag, ssDAF-12 act, DAX1 inh-2)
COC(=O)C1CN(CCc2ccccc2)CCS(=O)(=O)N1Cc1ccccc1 (stereo unspecified)	none (no result: DAX1 inh-1)
